# Records with an inconclusive call do not appear. Entries that show only a call come without a potency. The source made the active and inactive calls. Unless noted, calls follow the shape of the dose curve; as a rule, active = well fitted curve in the direction sought with a large enough effect; inconclusive = small, poorly fitted or top-dose-only effect, or another doubt; inactive = no such curve, though single readings can be large; an effect the other way counts as inactive or inconclusive.
# What was measured:
# [1] = Cell Viability - LYMP2-003 (AID 965);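 also: cells exposed to compounds for 24 h before reading; nearly all actives have a fitted effect of over 50% in size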
# How it was run: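 CellTiter-Glo luminescence quantified ATP loss after 24 h compound treatment of LYMP2-003 lymphoblastoid cells at 37 C. Titration series were fitted with the standard Hill equation to give AC50.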
# [2] = qHTS assay for small molecule agonists of the antioxidant response element (ARE) signaling pathway (AID 651741; active = well fitted activation curve with a large enough effect in the signal ratio; the % refers to the signal ratio; also: potency is read from the fitted curve at half-maximal effect)
# How it was run: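 HepG2 ARE-bla cells plated at 2,000 cells/well and incubated 5 h at 37 C/5% CO2 received 23 nL compound in DMSO. After 16 h at 37 C, LiveBLAzer B/G FRET substrate was applied for 2 h at room temperature and fluorescence read.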
# [3] = qHTS assay for small molecule activators of the nuclear factor-kappa B (NF-kB) signaling pathway (AID 651749; active = well fitted activation curve with a large enough effect in the signal ratio; the % refers to the signal ratio); conditions: NF-kB-bla ME-180 cells, beta-lactamase FRET ratio, 16 h; stronger effect = higher value
# How it was run: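 Incubation lasted 16 hr at 37C in 5% CO2 after 23 nL compound addition to ME-180 NF-kB-bla cells. Activation appears as beta-lactamase-mediated FRET loss.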
# [4] = biological target: Nuclear receptor ROR-gamma (Homo sapiens) (UniProt P51449); test: qHTS assay for small molecule antagonists of the retinoid-related orphan receptor gamma (ROR-gamma) signaling pathway (AID 651802); also: nearly all actives have a fitted effect of over 60% in size
# Chain of Nuclear receptor ROR-gamma (Homo sapiens) (P51449 whole entry, looked up): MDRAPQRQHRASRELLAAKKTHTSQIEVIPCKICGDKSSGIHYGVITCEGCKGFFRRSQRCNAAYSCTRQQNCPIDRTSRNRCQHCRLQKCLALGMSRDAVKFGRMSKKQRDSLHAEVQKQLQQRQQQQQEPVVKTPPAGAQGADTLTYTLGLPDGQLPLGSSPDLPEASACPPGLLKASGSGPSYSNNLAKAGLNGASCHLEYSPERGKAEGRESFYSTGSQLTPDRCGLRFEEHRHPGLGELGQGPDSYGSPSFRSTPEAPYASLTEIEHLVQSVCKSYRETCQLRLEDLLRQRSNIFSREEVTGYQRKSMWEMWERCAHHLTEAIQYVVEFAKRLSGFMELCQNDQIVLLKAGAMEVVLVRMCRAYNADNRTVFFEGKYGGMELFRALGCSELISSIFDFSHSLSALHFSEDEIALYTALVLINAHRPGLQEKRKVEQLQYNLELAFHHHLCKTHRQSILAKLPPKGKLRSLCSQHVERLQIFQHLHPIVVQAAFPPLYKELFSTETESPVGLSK
# How it was run: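 CHO cells carrying TET-inducible ROR-gamma and an ROR response element–luciferase reporter were exposed to compound, then induced with doxycycline. After 16hr at 37C, luminescence was read; lower signal indicates antagonism.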
# [5] = qHTS assay for small molecule activators of the human pregnane X receptor (PXR) signaling pathway (AID 720659; call rule not given here)
# [6] = system: 7G8; test: qHTS profiling for inhibitors of Plasmodium falciparum proliferation (AID 504749); also: nearly all actives have a fitted effect of over 60% in size; conditions: P. falciparum in erythrocytes, SYBR Green DNA, 72 h; series mostly up to 12.8 µM
# How it was run: (§1)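 Readout was DNA-dye fluorescence from lysed cultures, ex 485/em 535 nm. Parasitized red cells had grown 72 h with compound; data scaled between 0.29 uM artemisinin and DMSO wells and corrected using vehicle-only plates.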
# [7] = system: CP215; test: as above; conditions: P. falciparum in erythrocytes, SYBR Green DNA, 72 h; series mostly up to 28.7 µM
# How it was run: as §1
# [8] = system: DIV17; test: as above; conditions: P. falciparum in erythrocytes, SYBR Green DNA, 72 h; series mostly up to 12.8 µM
# How it was run: as §1
# [9] = system: ICS; test: as above; conditions: P. falciparum in erythrocytes, SYBR Green DNA, 72 h; series mostly up to 12.8 µM
# How it was run: as §1
# [10] = system: P93_24; test: as above; conditions: P. falciparum in erythrocytes, SYBR Green DNA, 72 h; series mostly up to 12.8 µM
# How it was run: as §1
# [11] = biological target: DNA dC->dU-editing enzyme APOBEC-3G (Homo sapiens) (UniProt Q9HC16); test: qHTS for inhibitors of Vif-A3G interactions: Validation (AID 588379)
# Chain of DNA dC->dU-editing enzyme APOBEC-3G (Homo sapiens) (Q9HC16 whole entry, looked up): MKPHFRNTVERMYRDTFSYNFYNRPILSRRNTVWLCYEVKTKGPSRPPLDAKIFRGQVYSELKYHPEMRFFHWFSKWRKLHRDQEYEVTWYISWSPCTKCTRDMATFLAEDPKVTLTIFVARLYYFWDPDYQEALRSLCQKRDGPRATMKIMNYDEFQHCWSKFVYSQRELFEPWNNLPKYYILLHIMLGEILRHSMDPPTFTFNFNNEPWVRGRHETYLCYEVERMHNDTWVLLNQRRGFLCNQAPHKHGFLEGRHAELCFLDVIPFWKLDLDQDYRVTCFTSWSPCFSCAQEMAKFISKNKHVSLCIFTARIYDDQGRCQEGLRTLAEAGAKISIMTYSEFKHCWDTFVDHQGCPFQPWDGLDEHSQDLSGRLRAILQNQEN
# How it was run: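 HeLa cells stably expressing Vif and A3G-eYFP, 700 cells/well, incubated overnight at 37 deg C, then exposed to compound overnight at 37 deg C. Inhibition of Vif-mediated degradation read as increased yellow fluorescence (Ex 488/Em 500-530) by laser-scanning cytometry.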
# [12] = biological target: Nuclear receptor subfamily 1 group I member 3 (Homo sapiens) (UniProt Q14994); test: Primary qHTS for agonist of constitutive androstane receptor (CAR) against the NCATS DSHEA and TCM libraries (AID 1794839);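 also: HepG2 cells expressing human CAR with a CYP2B6 reporter plus PK11195 antagonist; luciferase reporter luminescence read with ONE-Glo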
# Chain of Nuclear receptor subfamily 1 group I member 3 (Homo sapiens) (Q14994 whole entry, looked up): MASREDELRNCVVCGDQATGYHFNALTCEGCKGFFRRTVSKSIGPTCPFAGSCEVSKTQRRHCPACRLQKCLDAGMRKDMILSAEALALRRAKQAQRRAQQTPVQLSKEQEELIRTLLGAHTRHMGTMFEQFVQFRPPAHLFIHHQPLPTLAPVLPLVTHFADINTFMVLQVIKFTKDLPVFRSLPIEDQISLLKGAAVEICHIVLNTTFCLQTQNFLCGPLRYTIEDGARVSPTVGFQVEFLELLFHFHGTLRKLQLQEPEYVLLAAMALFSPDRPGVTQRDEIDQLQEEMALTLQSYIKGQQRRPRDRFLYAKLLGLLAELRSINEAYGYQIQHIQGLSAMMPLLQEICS
# How it was run: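 Agonist mode in presence of hCAR antagonist PK11195 (0.75 µM final): test substances, 24 h, 37 °C, on HepG2-CYP2B6-hCAR cells. Same-well readouts: fluorescence viability, then ONE-Glo luminescence; CITCO as reference agonist.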
# [13] = biological target: Cytochrome P450 3A4 (Homo sapiens) (UniProt P08684); test: qHTS for inhibitors of CYP3A4 against the NCATS DSHEA and TCM libraries (AID 1919971);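 also: inhibition lowers luminescence from luciferin made by CYP3A4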
# Chain of Cytochrome P450 3A4 (Homo sapiens) (P08684 whole entry, looked up): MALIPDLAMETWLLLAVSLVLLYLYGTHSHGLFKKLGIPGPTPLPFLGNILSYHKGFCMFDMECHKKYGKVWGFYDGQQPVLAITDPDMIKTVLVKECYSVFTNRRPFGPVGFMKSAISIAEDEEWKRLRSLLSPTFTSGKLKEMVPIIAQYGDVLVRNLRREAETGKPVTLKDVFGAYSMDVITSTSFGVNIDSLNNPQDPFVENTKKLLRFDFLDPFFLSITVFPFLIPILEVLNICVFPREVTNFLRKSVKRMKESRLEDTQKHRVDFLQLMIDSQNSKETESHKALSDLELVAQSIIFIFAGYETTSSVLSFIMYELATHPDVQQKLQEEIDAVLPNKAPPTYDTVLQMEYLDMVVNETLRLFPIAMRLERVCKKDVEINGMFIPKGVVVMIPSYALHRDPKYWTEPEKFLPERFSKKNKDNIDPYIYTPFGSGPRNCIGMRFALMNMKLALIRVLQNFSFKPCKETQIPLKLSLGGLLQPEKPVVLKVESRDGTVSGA
# How it was run: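 Luminescent P450-Glo readout. Enzyme plus pro-luciferin substrate in manufacturer buffer (typically 100 mM KPO4); 15 min RT preincubation; 1x NADPH regenerating system, 30-45 min RT in the dark; detection reagent 30 min.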
# [14] = biological target: Bile acid receptor (Homo sapiens) (UniProt Q96RI1); test: qHTS assay for small molecule antagonists of farnesoid X receptor signaling (AID 588526; calls by dose curve)
# Chain of Bile acid receptor (Homo sapiens) (Q96RI1 whole entry, looked up): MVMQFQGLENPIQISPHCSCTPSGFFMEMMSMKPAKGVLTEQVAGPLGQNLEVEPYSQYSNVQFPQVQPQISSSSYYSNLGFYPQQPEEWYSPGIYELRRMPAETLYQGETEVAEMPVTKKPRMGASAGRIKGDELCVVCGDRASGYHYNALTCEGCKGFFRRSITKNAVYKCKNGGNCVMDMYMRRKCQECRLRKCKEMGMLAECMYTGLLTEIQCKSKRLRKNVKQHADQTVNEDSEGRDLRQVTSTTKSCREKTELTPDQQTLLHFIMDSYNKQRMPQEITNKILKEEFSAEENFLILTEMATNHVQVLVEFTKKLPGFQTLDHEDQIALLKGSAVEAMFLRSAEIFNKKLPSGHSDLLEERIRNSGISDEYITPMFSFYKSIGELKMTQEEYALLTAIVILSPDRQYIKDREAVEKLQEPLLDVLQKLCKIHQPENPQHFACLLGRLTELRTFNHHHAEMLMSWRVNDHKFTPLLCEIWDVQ
# How it was run: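 Antagonist mode: titrated compounds tested against chenodeoxycholic acid stimulation (normalized to 50 uM CDCA and DMSO) in GeneBLAzer HEK293T cells for 16 h. Beta-lactamase read by CCF4 fluorescence; IC50 from Hill fits.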
# [15] = biological target: Glucocorticoid receptor (Homo sapiens) (UniProt P04150); test: qHTS assay for small molecule agonists of glucocorticoid receptor signaling (AID 588532; active = well fitted curve in the direction sought with a large enough effect in the signal ratio, with a control signal flat; the % refers to the signal ratio); conditions: HeLa MMTV-bla, beta-lactamase ratio, agonist, 18 h; stronger effect = higher value; percent of dexamethasone control, DMSO zero
# Chain of Glucocorticoid receptor (Homo sapiens) (P04150 whole entry, looked up): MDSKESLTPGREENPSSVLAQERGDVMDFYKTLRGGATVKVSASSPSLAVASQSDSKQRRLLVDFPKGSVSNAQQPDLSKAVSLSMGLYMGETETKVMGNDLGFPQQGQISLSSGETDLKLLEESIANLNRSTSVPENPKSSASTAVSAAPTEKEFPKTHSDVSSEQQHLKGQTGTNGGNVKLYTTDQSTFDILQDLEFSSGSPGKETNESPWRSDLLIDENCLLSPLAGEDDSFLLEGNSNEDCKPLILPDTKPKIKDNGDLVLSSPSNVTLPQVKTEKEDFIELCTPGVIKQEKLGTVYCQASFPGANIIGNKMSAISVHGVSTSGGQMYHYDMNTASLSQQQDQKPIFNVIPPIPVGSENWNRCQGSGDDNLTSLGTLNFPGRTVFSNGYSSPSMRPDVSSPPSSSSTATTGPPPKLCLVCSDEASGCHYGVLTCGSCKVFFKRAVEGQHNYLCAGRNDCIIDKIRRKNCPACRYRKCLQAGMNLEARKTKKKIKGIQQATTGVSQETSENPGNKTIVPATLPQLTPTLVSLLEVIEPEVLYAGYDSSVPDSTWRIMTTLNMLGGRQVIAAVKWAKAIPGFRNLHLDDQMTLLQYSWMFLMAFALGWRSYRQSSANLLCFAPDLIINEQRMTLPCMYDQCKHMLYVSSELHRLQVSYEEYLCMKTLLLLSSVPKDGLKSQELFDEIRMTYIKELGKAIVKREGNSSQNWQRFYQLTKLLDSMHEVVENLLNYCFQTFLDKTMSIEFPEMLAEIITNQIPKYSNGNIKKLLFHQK
# How it was run: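 HeLa GRE-bla reporter cells; 18 h compound exposure at 37 C; 2 h CCF4 loading at room temperature; fluorescence at 460 and 530 nm; EC50 by Hill equation.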
# [16] = biological target: Glucocorticoid receptor (Homo sapiens) (UniProt P04150); test: qHTS assay for small molecule antagonists of glucocorticoid receptor signaling (AID 588533; active = well fitted inhibition curve with a large enough effect in the signal ratio, with a control signal flat, not every such curve was filed as active; the % refers to the signal ratio;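 also: cells stimulated with 2 nM dexamethasone as agonist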)
# How it was run: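 Antagonist-mode qHTS: compound titrations added to GRE-bla HeLa cells, then dexamethasone 2 nM final; 18 h, 37 C. CCF4 FRET fluorescence normalized to dexamethasone and DMSO; IC50 from Hill fit.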
# [17] = qHTS assay for small molecule antagonists of peroxisome proliferator-activated receptor delta signaling (AID 588535; active = well fitted inhibition curve with a large enough effect in the signal ratio, with a control signal flat, not every such curve was filed as active; the % refers to the signal ratio;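 as to max response: cells co-treated with a PPAR-delta agonist as stimulator during compound exposure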); conditions: HEK293T PPARd-UAS-bla, beta-lactamase FRET ratio, 18 h; 460 nm channel
# How it was run: (§2)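 Cells were seeded at 4000 per well in assay medium containing 2% charcoal/dextran FBS and held 5 hrs at 37 C. Compounds were then added for 18 hrs. CCF4 substrate was applied for 2 hrs at room temperature before fluorescence reading.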
# [18] = biological target: Peroxisome proliferator-activated receptor delta (Homo sapiens) (UniProt Q03181); test: as above
# Chain of Peroxisome proliferator-activated receptor delta (Homo sapiens) (Q03181 whole entry, looked up): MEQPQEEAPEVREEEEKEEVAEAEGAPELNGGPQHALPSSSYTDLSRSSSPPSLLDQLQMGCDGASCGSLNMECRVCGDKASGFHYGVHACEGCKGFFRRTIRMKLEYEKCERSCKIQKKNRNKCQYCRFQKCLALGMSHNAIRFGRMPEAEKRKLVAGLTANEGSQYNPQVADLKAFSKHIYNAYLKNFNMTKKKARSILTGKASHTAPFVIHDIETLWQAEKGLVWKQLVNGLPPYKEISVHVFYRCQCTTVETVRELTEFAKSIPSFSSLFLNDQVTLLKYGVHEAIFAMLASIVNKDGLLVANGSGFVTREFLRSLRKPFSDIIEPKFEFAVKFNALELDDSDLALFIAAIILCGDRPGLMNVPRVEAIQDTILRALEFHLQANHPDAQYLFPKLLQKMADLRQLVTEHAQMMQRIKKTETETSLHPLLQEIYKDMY
# How it was run: as §2
# [19] = S16 Schwann cell viability assay (CellTiter-Glo assay) (AID 624031);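 also: cellular ATP luminescence as a viability measure; nearly all actives have a fitted effect of over 70% in size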
# How it was run: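 Untransfected S16 rat Schwann cells; compound 24 h, 37 °C/5% CO2; CellTiter-Glo ATP luminescence. % activity vs no-cell wells and DMSO controls (0%); concentration-effect curves classed by r2, response magnitude, activity.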
compound,measurement,setting,value
Cc1occc(=O)c1O,outcome,[1],inactive
same,Potency,[2],inactive
same,activation,[3],-0.401% (inactive)
same,outcome,[4],inactive
same,outcome,[5],inactive
O=C(Cc1cccs1)NC1C(=O)N2C(C(=O)[O-])=C(C[n+]3ccccc3)CSC12 (stereo not drawn),Potency,[6],inactive
same,Potency,[7],inactive
same,Potency,[8],inactive
same,Potency,[9],inactive
same,Potency,[10],inactive
O=C(/C=C/c1ccc(O)c(O)c1)OC(Cc1ccc(O)c(O)c1)C(=O)O (stereo not drawn),outcome,[11],inactive
same,outcome,[12],inactive
same,outcome,[13],inactive
O=c1cc(-c2ccc(O)cc2)oc2cc(O[C@H]3OC(CO)C(O)C(O)C3O)cc(O)c12 (stereo partly drawn),outcome,[13],inactive
CC1=CC(=O)CC(C)(C)C1(O)/C=C/C(C)=C\C(=O)O (stereo not drawn),outcome,[1],inactive
same,outcome,[11],inactive
same,outcome,[14],inactive
same,activation,[15],1.52% (inactive)
same,outcome,[16],inactive
same,max response,[17],3.87%
same,outcome,[18],inactive
same,Potency,[2],37.6 µM (active)
same,activation,[3],1.73% (inactive)
same,outcome,[4],inactive
same,outcome,[5],inactive
NC(Cc1c[nH]c2ccccc12)C(=O)O (stereo not drawn),outcome,[13],inactive
CC(C)N1CCN(c2ccc(OC[C@@H]3CO[C@@](Cn4cncn4)(c4ccc(Cl)cc4Cl)O3)cc2)CC1,Potency,[19],inactive
same,Potency,[8],inactive
same,Potency,[9],inactive
C[C@@H]1CCC[C@H](C)N1NC(=O)c1ccc(Cl)c(S(N)(=O)=O)c1,Potency,[19],inactive
same,Potency,[6],inactive
same,Potency,[7],inactive
same,Potency,[8],inactive
same,Potency,[9],inactive
same,Potency,[10],inactive
COS(C)(=O)=O,outcome,[1],inactive
same,activation,[15],-1.66% (inactive)
same,outcome,[16],inactive
same,max response,[17],-15.8%
same,outcome,[18],inactive
same,activation,[3],0.279% (inactive)
same,outcome,[4],inactive
same,outcome,[5],inactive

# Source: PubChem BioAssay (NCATS)
